The list is not random: actives were taken first. Their share in the collection is about 19%.
IL-1B inflam inh: blocks inflammasome-driven IL-1 beta release | AID 743279 | activity change, % at 57.5 µM | THP-1 LPS/ATP IL-1B secretion, AlphaLISA, 16 h; stronger effect = lower value | 360,000 tested, 4.7% active; in the data active means activity change below about -50%; inconclusive means mostly about -30% to -49%
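THP-1 cells pretreated 1 hr with compounds (up to 57.5 uM final), then stimulated with LPS (250 ng/mL final) plus ATP (1.25 mM final); secreted IL-1B measured by AlphaLISA after 16 hr, decreased signal indicating inhibition.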
HT1080NT lethal: kills 2HG-producing HT-1080-NT fibrosarcoma cells; HT-1080-NT fibrosarcoma viability, CellTiter-Glo ATP luminescence, 48 h; Potency, µM (series often up to 46.1 µM), actives largely listed as cytotoxic; 360,000 tested, 1.6% active;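 further: NT is the 2HG producing partner of a matched IDH1 knockdown line; nearly all actives have a fitted effect of over 55% in size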
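Luminescent CellTiter-Glo readout after 48 hours of compound exposure at 37 degrees C defined viability of HT-1080-NT cells. Activity was normalized to DMSO wells and cell-free media wells; concentration-response curves were fitted and assigned curve classes.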
TDP1 cell noCPT: qHTS for Inhibitors of human tyrosyl-DNA phosphodiesterase 1 (TDP1): qHTS in cells in absence of CPT; DT40 Tdp1-/- hTDP1 cells, no CPT, ATP luminescence, 48 h; 420,000 tested, 15% active; Potency, µM (doses to about 46.2 µM), most hits filed as inhibitors; further: nearly all actives have a fitted effect of over 55% in size
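Readout: luminescence from CellTiter-Glo after 30 min in the dark at RT. Cells: DT40 Tdp1-/- with stable hTDP1, 400/well. Exposure: compounds alone, ≥48 hr, 37 °C.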
HT1080 IDH1KD tx: HT-1080 IDH1 knockdown cell toxicity (counter line). Potency, µM (top dose mostly 46.1 µM), most hits filed as cytotoxic. HT-1080 IDH1 knockdown viability, ATP luminescence, 48 h. 360,000 tested, 2% active
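CellTiter-Glo luminescence after 48 h compound exposure at 37 degrees C of IDH1-knockdown HT-1080 cells in 5% FBS RPMI. %Activity scaled between DMSO wells and cell-free media wells, with curves fitted and assigned curve classes.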
TDP1 cell CPT: DT40-hTDP1 cell growth loss with CPT | chicken DT40 Tdp1-/-;hTDP1 cells + 20 nM CPT, ATP luminescence, 48 h | Potency, µM (highest dose often 46.2 µM), hits mostly inhibitors | 420,000 tested, 12% active; further: nearly all actives have a fitted effect of over 55% in size
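Cell growth measured by CellTiter-Glo luminescence after a minimum 48 h, 37 C compound exposure with 20 nM CPT in Tdp1-knockout DT40 cells stably expressing hTDP1, seeded 400/well; qHTS titration format.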
Large screens that a line does not name were inactive. Unless noted, the call rests on the fitted dose curve; in most records, active means well fitted curve in the direction sought with a large enough effect; inconclusive means small, poorly fitted or top-dose-only effect, or another doubt; inactive means no such curve, though single readings can be large; an effect the other way counts as inactive or inconclusive.

Clc1cccc(Nc2nc(N3CCOCC3)nc(N3CCOCC3)n2)c1	IL-1B inflam inh inconclusive, TDP1 cell noCPT inconclusive, TDP1 cell CPT inconclusive
Cc1ccc(S(=O)(=O)N2[C@H](CC(=O)OCc3ccccc3)OC[C@@H]2C(C)C)cc1	TDP1 cell noCPT 23.1µM, TDP1 cell CPT 20.6µM
COc1ccccc1NC(=O)Nc1nc(CC(=O)Nc2ccc(N(C)C)cc2)cs1	IL-1B inflam inh inconclusive, TDP1 cell noCPT inconclusive, TDP1 cell CPT inconclusive
CCOC(=O)c1ccccc1NC(=O)CN1CCCN(Cc2cc(C)ccc2C)S1(=O)=O	TDP1 cell noCPT 21µM, TDP1 cell CPT 21µM (no result: IL-1B inflam inh, HT1080NT lethal, HT1080 IDH1KD tx)
CN(C)CCN(Cc1cc2cc3c(cc2[nH]c1=O)OCO3)C(=S)NCc1ccco1	none
COc1cc(O)ccc1C(=O)CCc1ccc(O)cc1	none
CCOC(=O)[C@]12CCCC=C1N(Cc1ccccc1)C(=O)[C@H](CC(=O)NCc1cccs1)C2	none
COc1cc(C2C(C#N)=C(N)Oc3cc4c(cc32)OCO4)cc(OC)c1OC (stereo unspecified)	HT1080NT lethal 0.037µM, TDP1 cell noCPT 0.16µM, HT1080 IDH1KD tx 0.029µM, TDP1 cell CPT 0.18µM
O=C(N/N=C/C1CC2CCC1C2)c1ccc2c(c1)OCO2 (stereo unspecified)	none
O=C(c1cccc(F)c1)N1CCC(N2CCOCC2)CC1	TDP1 cell CPT 5.8µM
COCCNC(=O)CN(c1cc(Cl)ccc1OC)S(C)(=O)=O	none
O=C(/C=C/c1ccccc1[N+](=O)[O-])NCCN1C(=O)S/C(=C\c2ccc(F)cc2)C1=O	none
CC(C(=O)Nc1ccc(S(=O)(=O)N2CCCC2)cc1)N(C)CC(=O)Nc1cccc(F)c1 (stereo unspecified)	TDP1 cell noCPT inconclusive, HT1080 IDH1KD tx inconclusive, TDP1 cell CPT inconclusive
COc1cccc(-c2nnc(SCC(=O)N(C)c3ccccc3)o2)c1	TDP1 cell noCPT 10µM, TDP1 cell CPT inconclusive (no result: IL-1B inflam inh, HT1080NT lethal, HT1080 IDH1KD tx)
COc1cccc(CN2CCN(c3ccc(F)cc3)C2=O)c1	IL-1B inflam inh -51, TDP1 cell noCPT inconclusive
CCOc1ccc(CCNC(=O)COC(=O)CNS(=O)(=O)c2ccc(NC(C)=O)cc2)cc1OCC	none
COC(=O)CCCC[C@@H]1O[C@H](CCc2ccccc2)Cc2[nH][nH]c(=O)c21	TDP1 cell noCPT inconclusive
Cc1cc(C)cc(OCCCOc2cccc3cccnc23)c1	HT1080NT lethal inconclusive, TDP1 cell noCPT 16.4µM, HT1080 IDH1KD tx inconclusive, TDP1 cell CPT 29.1µM
O=c1[nH]c2cc3c(cc2cc1CN(Cc1cccnc1)C(=S)NCc1ccco1)OCCO3	TDP1 cell noCPT inconclusive, TDP1 cell CPT 15µM
Cc1ccc(S(=O)(=O)N[C@H](C(=O)OCC(=O)N2N=C(c3ccc(Cl)cc3)CC2c2ccco2)C(C)C)cc1 (stereo partly specified)	TDP1 cell noCPT 23µM, TDP1 cell CPT 23µM
CO[C@H]1C[C@@H]2CC[C@@H](C)[C@@](O)(O2)C(=O)C(=O)N2CCCC[C@H]2C(=O)O[C@H]([C@H](C)C[C@@H]2CC[C@@H](OC(=O)C(C)(CO)CO)[C@H](OC)C2)CC(=O)[C@H](C)/C=C(\C)[C@@H](O)[C@@H](OC)C(=O)[C@H](C)C[C@H](C)/C=C/C=C/C=C/1C	none (no result: IL-1B inflam inh, HT1080NT lethal, HT1080 IDH1KD tx)
CCC(=O)Nc1cc(C)c(O)c(-c2nc3ncccc3o2)c1	TDP1 cell noCPT inconclusive (no result: IL-1B inflam inh, HT1080NT lethal, HT1080 IDH1KD tx)
Oc1c(Cl)cc(Cl)cc1/C=N/NC(=S)NC1CC2C=CC1C2 (stereo unspecified)	HT1080NT lethal inconclusive, TDP1 cell noCPT 12µM, HT1080 IDH1KD tx 21µM, TDP1 cell CPT inconclusive
CCOc1ccc(N(CC(=O)Nc2cccc(OC)c2)S(=O)(=O)c2c(C)noc2C)cc1	TDP1 cell noCPT 18µM, TDP1 cell CPT 13µM
Cn1c(SCc2ccccc2Cl)nc2c([nH]c3ccccc32)c1=O	none (no result: IL-1B inflam inh, HT1080NT lethal, HT1080 IDH1KD tx)
CCc1nc2ccc(C(=O)N(C)Cc3ccco3)cn2c1N(C)CCCc1ccccc1	IL-1B inflam inh inconclusive, HT1080NT lethal inconclusive, TDP1 cell noCPT 16µM, HT1080 IDH1KD tx inconclusive, TDP1 cell CPT 16µM
Cc1oc(-c2ccccc2F)nc1CSc1nnc(C)n2c1cc1occc12	none (no result: IL-1B inflam inh, HT1080NT lethal, HT1080 IDH1KD tx)
O=C(NCCc1c[nH]c2ccccc12)C(=O)NCC1OCCN1S(=O)(=O)c1ccccc1 (stereo unspecified)	TDP1 cell noCPT inconclusive, TDP1 cell CPT inconclusive
Cc1ccccc1N(CC(=O)NCCc1ccccc1)C(=O)c1csnn1	none
CCCNC(=O)c1cc(C2CCCCN2C(=O)c2cccs2)on1 (stereo unspecified)	TDP1 cell CPT inconclusive
COc1ccc(C(=O)COC(=O)c2cc(-c3cccs3)nc3ccccc23)cc1	TDP1 cell noCPT inconclusive (no result: IL-1B inflam inh, HT1080NT lethal, HT1080 IDH1KD tx)
CC1(C(=O)NCc2cccc(Cl)c2)Cc2c(-c3ccccc3)ccnc2O1 (stereo unspecified)	TDP1 cell noCPT 8.2µM, HT1080 IDH1KD tx inconclusive, TDP1 cell CPT 16µM
COCCNC(=O)C1(C)CCCN(Cc2cc(-c3ccccc3)on2)C1 (stereo unspecified)	TDP1 cell noCPT 23µM, TDP1 cell CPT 13µM
CCOc1ccccc1NC(=O)C(C)n1nnc2sc3c(c2c1=O)CCCC3 (stereo unspecified)	TDP1 cell noCPT 15µM, TDP1 cell CPT inconclusive (no result: IL-1B inflam inh, HT1080NT lethal, HT1080 IDH1KD tx)
O=C(COC(=O)/C=C/c1cccc(C(F)(F)F)c1)NC1CCCCCC1	none
CCN(CC)C(=O)N1c2ccccc2Sc2ccccc21	TDP1 cell noCPT inconclusive, TDP1 cell CPT inconclusive
Cn1cnnc1Sc1ccc(CN2CCOc3ccc(C4=Cc5ccccc5C4)cc3C2)o1	none (no result: IL-1B inflam inh, HT1080NT lethal, HT1080 IDH1KD tx)
S=C(NCc1ccc(Cl)cc1)NC1CCN(Cc2ccccc2)CC1	IL-1B inflam inh -92.4, HT1080NT lethal 23.1µM, TDP1 cell noCPT 16.4µM, HT1080 IDH1KD tx 20.6µM, TDP1 cell CPT 18.4µM
O=c1oc2ccccc2c(Nc2ccc(Cl)cc2)c1[N+](=O)[O-]	HT1080NT lethal inconclusive, TDP1 cell noCPT 13µM, TDP1 cell CPT inconclusive
CCOC(=O)C1CCN(C(=O)C2CCCN2S(=O)(=O)c2ccc(Cl)cc2)CC1 (stereo unspecified)	TDP1 cell CPT inconclusive
Cc1ccc(Cl)cc1NC(=O)N[C@@H](CC(C)C)C(=O)O	none
Cc1onc(-c2ccccc2)c1C(=O)Nc1ccc(S(=O)(=O)N2CCOCC2)cc1	TDP1 cell noCPT 23µM, TDP1 cell CPT inconclusive
Cc1ccc(CNC(=O)Cn2cnc(C(=O)Nc3ccc(C)c(C)c3)n2)o1	none
Cc1nc2nc[nH]n2c(=O)c1NS(=O)(=O)c1ccc(Br)cc1	none (no result: IL-1B inflam inh, HT1080NT lethal, HT1080 IDH1KD tx)
CCCc1cc2c(=O)c(-c3ccccn3)coc2cc1OC	HT1080NT lethal inconclusive, TDP1 cell noCPT 8.2µM, TDP1 cell CPT inconclusive
Cc1cc(C)c2c(N)c(C(=O)Nc3ccccc3F)sc2n1	IL-1B inflam inh inconclusive
CCNc1nc(NC(C)CC)nc(Oc2ccc(OCC)nn2)n1 (stereo unspecified)	TDP1 cell noCPT 9.2µM, TDP1 cell CPT 10µM
COc1cccc(Nc2ncc3ncc(=O)n(CCC#N)c3n2)c1	none (no result: IL-1B inflam inh, HT1080NT lethal, HT1080 IDH1KD tx)
CCCC(C(=O)NC(C)(C)C)N(Cc1ccc(F)cc1)C(=O)c1snc(C(N)=O)c1N (stereo unspecified)	TDP1 cell noCPT inconclusive
O=C(COC(=O)c1cc(Cl)nc(Cl)c1)Nc1ccc(Cl)c(S(=O)(=O)N2CCOCC2)c1	TDP1 cell noCPT inconclusive
